Hits are enriched below; roughly 1.8% of the tested compounds scored in any of these assays.
Myeloid diff 2: promotes myeloid progenitor differentiation | ER-HoxA9 myeloid progenitors, lysozyme-GFP differentiation, flow cytometry | calls only at 10 µM | 360,000 tested, 1% active | AID 624256;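 active means normalized GFP-positive differentiation at or above the plate's own cutoff, the solvent-only control mean plus 3 SD; inconclusive means no clear call, values can overlap the other calls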;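 further: cells exposed to compound for four days before flow analysis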
GC-A act: GC-A (human) enzyme activation; HEK293 GC-A cells, cGMP TR-FRET, EC30 ANP; 0% at EC30 ANP, 100% saturating ANP; AID 1671463; P16066; 370,000 tested, 0.14% active; activation, % at 10 µM; in the data active means activation above about 40%
Granule exo inh: lytic granule exocytosis inhibition; TALL-104 LAMP-1 surface exposure, flow cytometry; cells stimulated with thapsigargin and PMA; inhibition, % at 10 µM; 360,000 tested, 0.66% active;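 active means inhibition above about 55%, limit read from the data; inconclusive means no clear call, values can overlap the other calls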
NPR2 activator: GC-B (human) receptor activation. P20594. HEK293-GC-B cells, CNP EC30, cGMP TR-FRET; 0% at EC30 CNP, 100% saturating CNP. activation, % at 10 µM. AID 1920062. 370,000 tested, 0.11% active;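 active means activation at 10 µM reaching about 35% in either raw or pattern-adjusted values, limit read from the data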
An asterisk follows results filed as active; i = inactive; ? = inconclusive; · = no result shown; + = active, no number.

SMILES	Myeloid diff 2	GC-A act	Granule exo inh	NPR2 activator
O=C(CCc1ccccc1)N1Cc2cc(-c3ccccc3)ccc2-n2nncc2C1	i	0.7	-3.8	-0.6
O=C1NC(=O)C(=Cc2ccccc2[N+](=O)[O-])C(=O)N1	i	3.5	-6.6	-1.7
CCC(C)NC(=O)c1c(N)n(Cc2ccc3c(c2)OCO3)c2nc3ccccc3nc12 (centres undefined)	i	5.9	41.1	21.8
c1ccc2c3c([nH]c2c1)CNCC3	+	0.9	-1.8	4.8
O=C(O)c1cc(S(=O)(=O)N2CC3CC(C2)c2cccc(=O)n2C3)ccc1F (centres undefined)	·	2.0	·	2.0
CC(C)(C)n1nnnc1C1CN=C(c2ccccc2)c2cc(Cl)ccc2N1 (centres undefined)	·	-3.8	·	-8.2
CCOc1ccc(N2C(=O)/C(=C\c3cccs3)C(=O)NC2=S)cc1	·	7.9	·	0.4
CCOC(=O)c1c(C)n(Cc2ccco2)c2ccc(O)cc12	i	50.0*	-2.6	-2.2
COc1cc(/C=C/c2nc3ccccc3c(=O)n2-c2ccccc2O)ccc1O	i	11.2	11.4	22.2
CCCCn1c(NC(=O)c2ccc(Br)o2)c(C(=O)OCC)c2nc3ccccc3nc21	+	-2.4	-0.9	6.2
CC(C)(C)Cc1nnc(NC(=O)COc2ccc(Cl)cc2Cl)o1	·	1.0	·	-4.6
O=C1NC(=O)C(=Cc2ccc(-c3cc(Cl)ccc3[N+](=O)[O-])o2)C(=O)N1	+	49.9*	61.1*	16.7
COc1cccc(C(=O)NCCN2CCC3(CC2)C(=O)NCN3c2ccccc2)c1	·	-7.3	·	-9.6
CCOC(=O)CNC(=O)N1Cc2ccccc2-n2nncc2C1	+	-0.3	0.5	1.4
CCOC(=O)c1c(C)n(Cc2ccccc2)c2ccc(OCC(O)CN3C(=O)CNC3=O)cc12 (centres undefined)	i	28.5	1.4	26.1
CCOC(=O)c1c(C)n(Cc2ccc(F)cc2)c2ccc(O)cc12	i	67.4*	-4.8	7.1
CCOC(=O)c1c(C)n(Cc2ccc3c(c2)OCO3)c2ccc(O)cc12	i	78.9*	8.0	28.1
Cc1cc(N2CCNC[C@@H]2C)ccc1N1CCN[C@H](C)C1	·	0.9	·	-2.4
CN1C2CCC1/C(=C/c1ccccn1)C(=O)/C2=C\c1ccccn1	?	15.3	64.5*	4.6
O=c1[nH]c(CN2CC=C(c3ccccc3)CC2)nc2scc(-c3ccccc3)c12	+	-1.9	3.6	-2.4
Cc1cc(N2CCNC[C@H]2C)ccc1N1CCN[C@@H](C)C1	·	1.6	·	0.2
CCOCCCNC(=O)Cn1nc(-c2ccc(OC)c(OC)c2)ccc1=O	i	-1.1	-3.4	3.1
COC(=O)c1c(C)n(Cc2ccc3c(c2)OCO3)c2ccc(O)cc12	i	77.5*	3.2	21.8
O=c1[nH]c(CN2CC=C(c3ccccc3)CC2)nc2cc(C(F)(F)F)ccc12	+	4.3	1.9	1.2
COc1cc(/C=C/c2nc3ccccc3c(=O)n2-c2cccc(O)c2)ccc1O	+	23.9	11.6	48.8*
SMILES	Myeloid diff 2	GC-A act	Granule exo inh	NPR2 activator
CN1CCc2cc3c(c4c2C1Cc1ccccc1-4)OCO3 (centres undefined)	i	-0.9	80.3*	-8.9
Fc1cccc(CNCCc2c[nH]c3ccccc23)c1	i	-17.6	6.9	-23.3
C=COCCn1c(C)c(C(C)=O)c2cc(O)ccc21	i	24.5	-3.8	-1.7
Cc1ccc(Sc2ccc(C=C3C(=O)N(C)C(=O)N(C)C3=O)o2)cc1	i	26.2	73.9*	25.9
CN(C(=O)CN1CC=C(c2ccccc2)CC1)c1c(N)n(Cc2ccccc2)c(=O)[nH]c1=O	i	-1.9	2.3	0.8
CN1/C(=C\C=C2C(=O)NC(=S)NC2=O)C(C)(C)c2ccccc21	+	-7.9	-1.2	-1.9
CCOC(=O)CNC(=O)N1Cc2cc(-c3ccccc3)ccc2-n2nncc2C1	i	1.9	-3.9	3.1
COc1cc2c3c(c1OC)Oc1ccc(cc1)C[C@H]1c4c(cc(OC)c(OC)c4Oc4ccc(cc4)C[C@@H]3N(C)CC2)CCN1C	i	0.2	8.6	6.6
CN(Cc1cccc(-c2ccncc2)c1)C(=O)Oc1ccc([N+](=O)[O-])cc1	i	·	12.5	·
O=C1NC(=O)C(=Cc2ccc(-c3ccccc3[N+](=O)[O-])o2)C(=O)N1	i	38.1	76.5*	13.1
O=C1NC(=S)N(c2ccccc2F)C(=O)/C1=C\c1cccs1	i	6.6	75.7*	-1.1

Source: PubChem BioAssay
